# High-throughput results (PubChem BioAssay)
# Most compounds without a hit are left out; they make up all but 10% or so of the library.
# NPR1 antag: Natriuretic polypeptide receptor (hNpr1) antagonism - Primary qHTS; HEK293 hNpr1 GloSensor cGMP, ANP-stimulated luminescence; Atrial natriuretic peptide receptor 1 (Homo sapiens), P16066; AID 1347048, 2019; Potency, µM (doses to about 46.3 µM), without a hit: at the highest dose activity change, negative = inhibition, hits mostly inhibitors; 76,000 tested, 1.6% active; calls by dose curve; note: % is set by controls: 0 for no effect and ±100 for the full control effect; nearly all actives have a fitted effect of over 60% in size
# Target sequence (P16066 whole entry, looked up): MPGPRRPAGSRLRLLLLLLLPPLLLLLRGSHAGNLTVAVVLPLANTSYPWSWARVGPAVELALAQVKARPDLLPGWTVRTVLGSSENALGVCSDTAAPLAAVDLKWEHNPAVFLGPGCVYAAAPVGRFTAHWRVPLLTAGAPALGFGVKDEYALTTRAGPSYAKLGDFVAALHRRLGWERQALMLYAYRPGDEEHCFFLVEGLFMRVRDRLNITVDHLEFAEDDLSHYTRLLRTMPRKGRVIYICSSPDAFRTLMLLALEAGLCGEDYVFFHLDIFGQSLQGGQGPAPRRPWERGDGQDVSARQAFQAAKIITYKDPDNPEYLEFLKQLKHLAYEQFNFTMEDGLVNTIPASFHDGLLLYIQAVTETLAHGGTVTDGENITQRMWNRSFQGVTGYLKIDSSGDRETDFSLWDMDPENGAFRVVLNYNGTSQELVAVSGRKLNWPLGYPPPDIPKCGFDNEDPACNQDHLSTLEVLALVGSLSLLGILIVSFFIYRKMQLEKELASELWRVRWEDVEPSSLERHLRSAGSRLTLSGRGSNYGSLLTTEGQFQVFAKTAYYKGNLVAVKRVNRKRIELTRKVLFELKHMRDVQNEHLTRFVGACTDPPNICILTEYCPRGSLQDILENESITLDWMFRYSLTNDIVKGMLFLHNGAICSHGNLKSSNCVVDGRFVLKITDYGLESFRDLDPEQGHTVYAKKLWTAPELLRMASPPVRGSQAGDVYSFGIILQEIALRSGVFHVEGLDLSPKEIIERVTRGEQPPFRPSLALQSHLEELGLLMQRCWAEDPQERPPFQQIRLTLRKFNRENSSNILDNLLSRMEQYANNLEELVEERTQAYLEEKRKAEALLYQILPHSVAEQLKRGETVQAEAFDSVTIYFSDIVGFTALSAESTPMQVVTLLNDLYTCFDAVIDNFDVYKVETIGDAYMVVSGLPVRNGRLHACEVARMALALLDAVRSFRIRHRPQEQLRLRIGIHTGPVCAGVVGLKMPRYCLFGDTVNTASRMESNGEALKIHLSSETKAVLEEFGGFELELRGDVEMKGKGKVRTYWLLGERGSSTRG
#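 Compound pre-incubated 30 min at room temperature on GloSensor-loaded HEK293 cells stably carrying hNpr1 and the pGS-40F cGMP biosensor. Stimulation uses hNppA at 0.1 nM final; luminescence is taken at baseline and 20 min post-agonist.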
# HEK293 tox: Cytotoxic Profiling in HEK 293 Cell Line of Diverse Libraries Using Quantitative High-Throughput Screening. 94,000 tested, 6.6% active. Potency, µM (titrated, usually from 115 µM), for inactives: at the top dose activity change, negative = cytotoxicity, most hits filed as inhibitors. AID 1345083, 2018. HEK 293 viability, ATP luminescence (CellTiter-Glo), 48-72 h; note: % is set by controls: 0 for no effect and ±100 for the full control effect; nearly all actives have a fitted effect of over 60% in size
#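 Cytotoxicity was scored by loss of ATP-coupled luminescence (CellTiter-Glo) in HEK 293 cells. Compound treatment ran 48 or 72 hr at 37 degree Celsius, 5% CO2, 95% humidity.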
# NIH3T3 tox: Cytotoxic Profiling in NIH 3T3 Cell Line of Diverse Libraries Using Quantitative High-Throughput Screening | NIH 3T3 viability, CellTiter-Glo ATP luminescence, 48-72 h | Potency, µM (doses to about 96.7 µM), inactives show top-dose activity change, negative = cytotoxicity, usual class: inhibitors | 94,000 tested, 4.3% active; note: % is set by controls: 0 for no effect and ±100 for the full control effect; nearly all actives have a fitted effect of over 55% in size
#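 ATP-dependent luminescence (CellTiter-Glo) served as the viability signal for NIH 3T3 cells treated with compound for 48 or 72 hr at 37 °C.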
# FLuc inh: Firefly luciferase inhibition profiling of diverse chemical library using quantitative high-throughput screening | Potency, µM (series often up to 115 µM), actives largely listed as inhibitors | purified P. pyralis luciferase, luminescence, biochemical | AID 1347043, 2019 | 76,000 tested, 2.5% active; note: % is set by controls: 0 for no effect and ±100 for the full control effect; nearly all actives have a fitted effect of over 65% in size
#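 FLuc 10nM, D-luciferin 10uM, ATP 10uM, Mg acetate 10mM, Tris acetate pH 7.5, Tween/BSA; cpd qHTS; enzyme added last; CCD luminescence.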
# GPT2 inhibitor: Primary qHTS assay for inhibitors of Glutamate pyruvate transaminase 2 (GPT2). Alanine aminotransferase 2 (Homo sapiens), Q8TD30. Recombinant GPT2, coupled pyruvate oxidase/HRP Amplex Red fluorescence. Potency, µM (titrated, usually from 57.7 µM), for inactives: at the highest dose activity change, negative = inhibition, usual class: inhibitors. 100,000 tested, 0.25% active. AID 1671188, 2021; note: % is set by controls: 0 for no effect and ±100 for the full control effect; nearly all actives have a fitted effect of over 60% in size
#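 Inhibition is scored from Amplex Red fluorescence generated when pyruvate oxidase and HRP act on pyruvate released by GPT2. Reactions contain 10ng/uL enzyme, 250uM a-KG and 2mM L-alanine and run 30 min at room temperature.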
# NPR1 antag cnf: Natriuretic polypeptide receptor (hNpr1) antagonism - Confirmation; shares compounds with NPR1 antag; HEK293 hNpr1 cGMP GloSensor luminescence, ANP-stimulated; Potency, µM (series often up to 57.6 µM), for the others: at the highest dose activity change, negative = inhibition, most hits filed as inhibitors; 1,400 tested, 76% active; calls by dose curve; note: nearly all actives have a fitted effect of over 70% in size
# NPR2 antag: Natriuretic polypeptide receptor (hNpr2) antagonism - Subtype selectivity assay | shares compounds with NPR1 antag | HEK293 hNpr2 GloSensor cGMP luminescence, CNP-stimulated | Potency, µM (doses to about 57.6 µM), for the others: top-dose activity change, negative = inhibition, usual class: inhibitors | 1,400 tested, 67% active; calls by dose curve; note: nearly all actives have a fitted effect of over 70% in size
# FLuc counter: Natriuretic polypeptide receptor (hNpr1) antagonism - Confirmation firefly luciferase (FLuc) inhibition counterscreen; shares compounds with NPR1 antag; purified FLuc enzyme, luminescence, Km substrate; Potency, µM (series often up to 57.6 µM), inactives show at the top dose activity change, negative = inhibition, actives largely listed as inhibitors; 1,400 tested, 0.7% active; AID 1347047, 2019; note: 0% is about no effect
# GloSensor ctrl: Natriuretic polypeptide receptor (hNpr1) antagonism - Counterscreen GloSensor control cell line. Potency, µM (series often up to 57.6 µM), for inactives: at the top dose activity change, negative = inhibition, most hits filed as inhibitors. shares compounds with NPR1 antag. HEK293 GloSensor cGMP, SNP-stimulated, luminescence. 1,400 tested, 69% active; calls by dose curve; note: % is set by controls: 0 for no effect and ±100 for the full control effect; nearly all actives have a fitted effect of over 70% in size
# Numbers without * were called inactive; i = inactive; ? = inconclusive; . = no result given; [ ] = dose if it differs, or a comment. Unless noted, calls come from the whole dose curve; as a rule, active = well fitted curve in the direction sought with a large enough effect; inconclusive = small, poorly fitted or top-dose-only effect, or another doubt; inactive = no such curve, though single readings can be large; an effect the other way counts as inactive or inconclusive. Potency is the fitted concentration of half-maximal effect.
SMILES,NPR1 antag,HEK293 tox,NIH3T3 tox,FLuc inh,GPT2 inhibitor,NPR1 antag cnf,NPR2 antag,FLuc counter,GloSensor ctrl
COc1ccc(C(=O)Nc2ccc(-c3noc([C@@H]4CCCN4Cc4c[nH]c5ccccc45)n3)cn2)cc1,10µM*,?,?,i,2%,11µM*,19µM*,-5%,11µM*
Cc1nccc(N2CCC(Oc3cnc4c(ccn4CCN[S+](C)(=O)[O-])c3)CC2)n1,28µM*,?,?,i,3%[88.5 µM],31µM*,35µM*,-2%[86.2 µM],25µM*
COc1ccc(C2(C(=O)N3C[C@@H](Oc4ccccc4)C[C@H]3C(=O)N3CCCC3)CC2)cc1,4%,-22%,-17%,i,i,.,.,.,.
O=C(c1cccc(Cl)c1)N1CCCC(C(=O)N2CCCC(c3nc4ccncc4[nH]3)C2)C1 (centres undefined),.,-2%,-15%,.,4%,.,.,.,.
Cc1cn2nnc(C(=O)NCc3ccc(C(C)C)cc3)c2c(=O)[nH]1,?,?,?,i,i,27µM*,?,0%,24µM*
CC(=O)Oc1ccccc1C(=O)Nc1ccc2c(c1)CN(CCc1ccc(F)cc1)C(=O)C(C)O2 (centres undefined),16µM*,?,25µM*,i,i,24µM*,24µM*,-7%,24µM*
Cc1ccccc1-c1cnc2[nH]cc(CC(=O)NC3CC3)c2c1,14µM*,?,?,i,-4%[88.5 µM],13µM*,18µM*,13%[86.2 µM],13µM*
COc1ccc(CN2CCOC[C@H]2c2ncc(-c3ccc(C)cc3)[nH]2)cc1,-26%[70.6 µM],?,100µM*,i,-6%[88.5 µM],-29%[86.2 µM],?,1%[86.2 µM],-22%[86.2 µM]
Nc1c(S(=O)(=O)c2ccccc2)c2nc3ccccc3nc2n1-c1ccc(F)cc1,.,.,.,.,i,.,.,.,.
CC(C)c1ccc(CC(=O)N2CCCc3ncc(C(=O)NCCN4CCCC4)cc32)cc1,1%[70.6 µM],?,?,i,-30%[88.5 µM],.,.,.,.
COCC(=O)N1CCN(C(=O)c2nc3cccnc3n(CC(C)C)c2=O)CC1,.,1%,-11%,.,2%,.,.,.,.
Cn1cnc(C(=O)N2CCC(Cc3ccc(C(=O)N4CCOCC4)cc3)CC2)c1,3%,3%,-15%,i,i,.,.,.,.
CCOc1ccc(C(=O)N2CCCN(c3cc(-c4ccc(F)cc4)[nH]n3)CC2)cc1,22µM*,32µM*,?,i,?,27µM*,?,0%,22µM*
C=CCOc1c(OC)ccc2c1CN(CCOC)C(=O)CCN2CC(O)Cc1ccccc1 (centres undefined),.,?,-19%,.,.,.,.,.,.
Cc1ccc(C2Cn3nnc(C(=O)N4CCN(C(=O)c5ccc(C(C)(C)C)cc5)CC4)c3CO2)cc1 (centres undefined),-13%,?,?,i,3%,.,.,.,.
O=C1CC2(CCN(C(=O)c3ccc(Cl)cc3)CC2)Oc2ccccc2N1,.,?,-22%,.,-6%,17µM*,19µM*,4%,12µM*
COc1ccc(C(=O)N2CCC3(C2)C(=O)N(Cc2ccccc2)c2ccccc23)cc1 (centres undefined),5µM*,?,?,i,i,17µM*,17µM*,-1%,11µM*
O=C(NC1CCCN(c2cc(-c3ccccc3)[nH]n2)C1)c1cc(Cl)ccc1F (centres undefined),-20%,?,?,i,-8%,.,.,.,.
O=C1c2cccnc2OC(COc2ccccc2)CN1c1ccccc1 (centres undefined),.,?,-27%[46.1 µM],.,?,.,.,.,.
CC1=NS(=O)(=O)N(C)C=C1C(=O)OCc1nc(-c2ccccc2F)no1,?,-4%,-14%,i,i,?,?,-2%,?
O=C(c1ccc(F)c(Cl)c1)N1CCC(n2cc(-c3nc(-c4ccccc4)no3)nn2)CC1,13µM*,?,?,i,2%,24µM*,22µM*,-20%,22µM*
CCn1cc(-c2ccc(C)cc2)cc1C(=O)N1CCN(c2ccccn2)CC1,14µM*,32µM*,35µM*,i,?,19µM*,19µM*,-2%,15µM*
CC1CCC2(CC1)OCC(C(=O)NCc1ccccc1)N2C(=O)c1cccc(Cl)c1 (centres undefined),-9%,?,?,i,i,.,.,.,.
CSCCNC(=O)c1ccc2nnc(-c3cccc([S+](C)(=O)[O-])c3)n2c1,.,-14%,-11%,.,i,.,.,.,.
CCOCC1(C)COc2ccc(C(=O)N(C)c3ccccc3)cc2N1 (centres undefined),-13%[70.6 µM],?,-18%[138 µM],i,-9%[88.5 µM],.,.,.,.
COc1ccc(CN2C[C@@H](F)[C@@H](OCc3nc4ccc(C(F)(F)F)cc4[nH]3)C2)cn1,32µM*,?,?,i,?,28µM*,31µM*,-12%[86.2 µM],?
CC(=O)N1CCCC(c2[nH]ccc2C(=O)N2CCc3ccccc32)C1 (centres undefined),0%,-21%,-28%,i,-16%,.,.,.,.
COc1ccc(-n2c(=O)c3c(n2Cc2ccccc2)CN(CC2CCOC2)CC3)cc1 (centres undefined),-9%[70.6 µM],-11%[172 µM],?,i,i,.,.,.,.
